Source: PubChem
GRIN3A LBD mod: binders of NR3A ligand-binding domain, primary screen, biophysical, differential scanning fluorimetry, uHTS; Glutamate receptor ionotropic, NMDA 3A (GRIN3A) ligand-binding domain; AID 1259313, 2017; actives 2.5% (n = 340,000); Tm shift relative to glycine control, % at 25 µM; NR3A LBD differential scanning fluorimetry, Tm shift; 0% = protein alone, 100% = glycine-bound protein;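 active = melting temperature shift of at least 10% of the positive control shift, at one fixed dose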
MPTP block: mitochondrial permeability transition pore inhibitors, primary screen, biochemical, isolated mouse mitochondria, absorbance | Ca2+ swelling absorbance, 30 min | inhibition, % at 10 µM | actives 1.4% (n = 360,000) | AID 602449, 2012;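 active = inhibition of 50% or more, scaled per plate between neutral and stimulator controls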;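 also: 0% = DMSO wells given calcium and 100% = 1 mM EGTA wells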
FAS-TE inh: FAS thioesterase domain inhibitors, primary screen, biochemical, fluorescence intensity, uHTS | Fatty acid synthase (Homo sapiens), P49327 | recombinant FAS-TE, OMFH fluorogenic substrate, fluorescence endpoint | inhibition, % at 15 µM | actives 0.67% (n = 360,000);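 active = compounds whose normalised, plate-corrected inhibition of enzyme fluorescence in the single-dose primary screen is 50% or more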;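 also: 0% = DMSO with enzyme and 100% = substrate without enzyme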
Myeloid diff MLP: induction of myeloid progenitor differentiation, primary screen, cell-based, flow cytometry, MLPCN library. actives 1% (n = 360,000). calls only at 10 µM. ER-HoxA9 myeloid progenitors, lysozyme-GFP differentiation. AID 624256, 2012;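 active = normalized GFP-positive differentiation at or above the plate's own cutoff, the solvent-only control mean plus 3 SD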;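 also: cells exposed to compound for four days before flow analysis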
rCAG binder: binders of r(CAG) RNA repeats, primary screen, biochemical, fluorescence; actives 1.3% (n = 370,000); inhibition, % at 3 µM; r(CAG) RNA repeat, TO-PRO-1 dye displacement fluorescence;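 active = inhibition above the plate cutoff, the mean of all test compounds on that plate plus 3 SD, cut at about 35% in these data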;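 also: 0% = DMSO alone and 100% = 100 µM mitoxantrone as full dye displacement; higher means more dye released from RNA so lower well fluorescence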
Active calls of the source: *. Most compounds without a hit are left out; they make up all but 5.7% or so of the library.

Screening COC(=O)C1=C(C)N(Cc2cccc(C(F)(F)F)c2)C(=NCc2cc(OC)c(OC)c(OC)c2)NC1c1ccccc1 (stereo not given) returned rCAG binder 7.7.
Screening O=S(=O)(Nc1cc(Sc2ncn[nH]2)c(O)c2ccccc12)c1ccccc1 returned GRIN3A LBD mod -1.4, MPTP block 0.6, FAS-TE inh -13.7, Myeloid diff MLP inactive and rCAG binder 22.2.
Screening Cc1cccc(C(=O)NNC(=O)c2ccccc2Br)c1 returned GRIN3A LBD mod -1.0, MPTP block 2.6, FAS-TE inh -3.6, Myeloid diff MLP inactive and rCAG binder -2.3.
For COc1ccc(C2CC(c3ccccc3C(F)(F)F)=NN2c2ccc(S(N)(=O)=O)cc2)cc1 (stereo not given) the results were GRIN3A LBD mod 18.5*, MPTP block 0.1, FAS-TE inh 20.7, Myeloid diff MLP inactive and rCAG binder 7.1.
Screening O=C(O)c1cc(-c2ccc(/C=C3/SC(=S)N(Cc4ccccc4)C3=O)o2)ccc1Cl returned GRIN3A LBD mod 2.2, MPTP block 0.3, FAS-TE inh 21.8, Myeloid diff MLP active and rCAG binder 16.0.
`CC(NC(=O)NC1CCCCC1)C(c1cccs1)N1CCN(c2ccccc2)CC1` (stereo not given) gave GRIN3A LBD mod -2.5, MPTP block 0.3, FAS-TE inh 6.9, Myeloid diff MLP inactive and rCAG binder 2.6.
For COc1cc2nc(Nc3cccc(F)c3)nc(N)c2cc1OC the results were GRIN3A LBD mod 17.4*, MPTP block -0.4, FAS-TE inh -0.1, Myeloid diff MLP inactive and rCAG binder 6.8.
Screening COc1ccc2c(C)c(Cl)c(=O)oc2c1 returned GRIN3A LBD mod 0.7, MPTP block -0.6, FAS-TE inh 2.8, Myeloid diff MLP inactive and rCAG binder 4.3.
`O=C(CN1C(=O)COc2ccccc21)NCCCN1CCCCC1` gave GRIN3A LBD mod -0.2, MPTP block -0.3, FAS-TE inh -5.5, Myeloid diff MLP inactive and rCAG binder 0.1.
CCOc1cc(NC(=O)c2ccco2)c(OCC)cc1NC(=O)CCc1ccccc1OC was read as GRIN3A LBD mod 15.5*, MPTP block 2.2, FAS-TE inh 20.3, Myeloid diff MLP inactive and rCAG binder 0.1.
`CCOC(CN=c1nc(N(C)C)ss1)OCC` gave GRIN3A LBD mod 22.3*, MPTP block -0.7, FAS-TE inh -3.5 and rCAG binder -0.8.
For COc1ccc(/C=C/C(=O)NC(=S)Nc2ccc(Br)cn2)cc1 the results were GRIN3A LBD mod 24.9*, MPTP block 1.2, FAS-TE inh 0.8, Myeloid diff MLP inactive and rCAG binder 9.3.
For Cc1cc(C)n2c(NCc3ccccc3)c(-c3cc4ccccc4o3)nc2n1 the results were MPTP block -1.2, FAS-TE inh -3.4, Myeloid diff MLP active and rCAG binder 15.5.
For C=CCSC(=C(C#N)C#N)c1cc2c([nH]1)CCCC2 the results were GRIN3A LBD mod -2.8, MPTP block 8.0, FAS-TE inh 21.0, Myeloid diff MLP active and rCAG binder 5.7.
`CN(c1ccccc1)c1ccc(/C=C/[N+](=O)[O-])cc1` gave GRIN3A LBD mod 16.2*, MPTP block -0.6, FAS-TE inh -12.9, Myeloid diff MLP inconclusive and rCAG binder 1.2.
For COc1cc(CNC(=O)c2cc(-c3cc(Cl)ccc3C)n[nH]2)cc(OC)c1 the results were MPTP block 2.1, FAS-TE inh 20.0, Myeloid diff MLP inactive and rCAG binder 3.4.
COc1cc(NC(=O)c2oc3ccccc3c2C)ccc1NC(=O)c1ccco1 was read as GRIN3A LBD mod 24.1*, MPTP block 0.4, FAS-TE inh 25.0, Myeloid diff MLP inconclusive and rCAG binder 7.2.
For C/C(=N\NC(=O)c1c[nH]c2ccccc12)c1ccc(C)s1 the results were GRIN3A LBD mod 15.4*, MPTP block 0.3, FAS-TE inh -3.8, Myeloid diff MLP inactive and rCAG binder 4.3.
COc1ccc(C(=O)/C=C/c2ccc(OC)c(Cn3nnc4ccccc43)c2)cc1 was read as GRIN3A LBD mod -5.6, MPTP block 3.0, FAS-TE inh 11.9, Myeloid diff MLP active and rCAG binder 5.7.
For Cc1cccc(Nc2nnc(SCC(=O)Nc3cccc(S(=O)(=O)N4CCCCC4)c3)s2)c1 the results were GRIN3A LBD mod 14.6*, MPTP block 9.9, FAS-TE inh 14.4, Myeloid diff MLP inactive and rCAG binder 16.7.
COc1ccc(NS(=O)(=O)c2cc(NC(=O)[C@@H](NC(=O)c3ccccc3)C(C)C)ccc2C)cc1 was read as GRIN3A LBD mod 13.1*, MPTP block 2.1, FAS-TE inh 9.7, Myeloid diff MLP inactive and rCAG binder 7.2.
